M1 ag: agonists of human M1 muscarinic receptor; P11229; CHO-K1 hM1, Fluo-8 calcium fluorescence, agonist mode; 0% DMSO, 100% acetylcholine EC100; activation, % at 3 µM; 360,000 compounds, 0.33% hits;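 active means activation above the run's mean compound activation plus 3 SD, cut at about 16% in these data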;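 further: peak over basal fluorescence ratio within a 140 s kinetic read after compound addition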
Target sequence (P11229 whole entry, looked up): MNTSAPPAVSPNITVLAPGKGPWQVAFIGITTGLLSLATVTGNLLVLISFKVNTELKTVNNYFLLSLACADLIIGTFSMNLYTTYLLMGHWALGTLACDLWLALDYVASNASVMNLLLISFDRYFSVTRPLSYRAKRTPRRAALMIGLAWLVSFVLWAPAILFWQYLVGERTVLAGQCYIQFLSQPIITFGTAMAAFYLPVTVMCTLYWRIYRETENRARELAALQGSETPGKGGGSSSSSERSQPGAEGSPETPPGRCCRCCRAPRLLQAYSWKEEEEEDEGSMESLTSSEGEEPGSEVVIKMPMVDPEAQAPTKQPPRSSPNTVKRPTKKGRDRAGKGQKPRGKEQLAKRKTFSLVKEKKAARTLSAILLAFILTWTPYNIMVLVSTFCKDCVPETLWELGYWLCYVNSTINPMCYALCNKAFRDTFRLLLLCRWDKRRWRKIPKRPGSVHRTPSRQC
M1 antag: human CHRM1 antagonism | P11229 | CHO-K1 hM1, Fluo-8 calcium fluorescence, ACh EC80 antagonist | inhibition, % at 3 µM | 360,000 compounds, 1.3% hits | AID 588852;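 active means percent inhibition above its own plate's cutoff, namely the mean of that plate's compound wells plus 3 SD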;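 further: peak over basal fluorescence ratio during 140 s after agonist addition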
M1 PAM parental: nonselective activator or artifact in parental CHO-K1 calcium assay | activation, % at 3 µM | ATP EC20, Fluo-8 calcium fluorescence; 0% at ATP EC20, 100% at ATP max | 360,000 compounds, 0.02% hits | AID 602247;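 active means activation above the run cutoff, the mean activation of all test compounds plus 3 SD, cut at about 40% in these data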;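 further: peak over basal fluorescence ratio in a 140 s read after ATP addition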
M1 ag parental: M1 agonist counterscreen hit in parental CHO-K1 cells. Fluo-8 calcium fluorescence; scaled to maximal ATP response, vehicle zero. activation, % at 3 µM. 360,000 compounds, 0.48% hits. AID 602248; in the data active means activation above about 15%;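 further: untransfected CHO-K1 host cells lacking M1 receptor as counterscreen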
M1 PAM: potentiates human M1 receptor response to acetylcholine; 360,000 compounds, 0.088% hits; activation, % at 3 µM; CHO-K1 hM1, Fluo-8 calcium fluorescence, ACh EC20; 0% = ACh EC20, 100% = maximal ACh; P11229; in the data active means activation above about 19%, passing the limit was not always enough
CHO-K1 Ca antag: M1 antagonist counterscreen hit in parental CHO-K1 cells. 360,000 compounds, 0.6% hits. ATP-induced calcium, Fluo-8 fluorescence. AID 602250. inhibition, % at 3 µM;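 active means inhibition above a per-plate cutoff, the plate's mean sample inhibition plus 3 SD, cut at about 24% in these data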
Each line names hits and unclear results; the compound was inactive in the other large screens. Rows were chosen to be rich in hits. Some 2.4% of all compounds tested hit in one or more screens of this group.

CCC(=O)c1ccc(OCC(=O)OCC(=O)Nc2ccc(C)c(S(=O)(=O)N3CCCCC3)c2)cc1	M1 ag parental 16
CCC1CCCCN1C/C=C/c1ccccc1[N+](=O)[O-] (stereo not drawn)	M1 antag 89
CCN1CCN(c2ccc(N3CCN(C(=O)c4ccc(Br)o4)CC3)nn2)CC1	M1 antag 35
COc1ccc(CC2(CO)CCN(S(=O)(=O)c3sccc3C)CC2)cc1	none
O=C(Cn1c2ccccc2c(=O)c2cc([N+](=O)[O-])ccc21)Nc1ccccc1Cl	M1 ag parental 15
O=C(/C=C/c1ccccc1)CC(O)(c1ccccc1)C(F)(F)C(F)F (stereo not drawn)	M1 antag 38, M1 ag parental 17
CC[C@@H](C)[C@@H]1CN([C@@H](CN2CCC[C@H]2CN2C(N)=NC[C@H]2CC(C)C)C(C)C)C(=N)N1CCc1ccc(Cl)c(Cl)c1	none
O=C(Nc1cccc(CNCCc2c[nH]c3ccccc23)c1)c1ccccc1Cl	M1 ag parental 27
Cc1ccc(S(=O)(=O)CCSc2cccc(C(=O)Nc3ccccc3C(=O)O)c2)cc1	M1 PAM 36.6
CCOC(=O)N1CCN(C(=S)Nc2cccc(C)c2C)CC1	M1 ag 19
COc1cccc(N/C(N)=N/c2nc(C(F)(F)F)cc(=O)[nH]2)c1	M1 ag parental 18
CC(c1ccccc1)C1OCC(C[N+]2(C)CCCCC2)O1 (stereo not drawn)	M1 antag 99
Cc1ccccc1-c1nc(NC(C)C)nc2ccsc12	none
CN1CCS/C1=C/C=C1\SC(=S)N(CC(=O)O)C1=O	M1 ag 16.4, M1 ag parental 26.1
Cc1cccc(C(=O)NNC(=S)NC(=O)c2cccs2)c1	M1 ag 84.2, M1 ag parental 85.3
CCN(CC)CCOC(=O)c1cc(Cl)c(N)cc1OC	none
NS(=O)(=O)c1ccc(NC(=O)COC(=O)CCCN2C(=O)c3cccc4cccc(c34)C2=O)cc1	none
N#Cc1ccc(-c2nc3ccc(Cl)cn3c2Cc2ccccc2)cc1	none
O=C(c1ccccc1)c1sc(N2CCOCC2)nc1-c1ccccc1	none
CCn1c(C)c(C(C)=O)c(N2CCN(C(c3ccccc3)c3ccccc3)CC2)nc1=S	M1 antag 54
O=C(NC1CCCC1)c1ccc2nc(-c3ccco3)c(-c3ccco3)nc2c1	CHO-K1 Ca antag 26
c1ccc(Nc2ccc3c4c(cccc24)CC3)cc1	M1 ag 42.5, M1 antag 52.4, M1 ag parental 39.8, CHO-K1 Ca antag 39.9
C=CCN1C(=O)/C(=C/c2ccc(OCC(=O)O)cc2)S/C1=N/c1nccs1	none
COc1ccc(C(=O)Nc2cccc(-c3csc(C)n3)c2)cc1S(=O)(=O)N1CCCC1	M1 antag 36
CCCCCCCCN1N=N[C@H]2[C@H]1[C@@H]1C[C@H]2N(C(=O)OC(C)(C)C)O1	none
O=c1[nH]cnc2c1C1(CCCC1)Cc1ccccc1-2	CHO-K1 Ca antag 44
COC(=O)c1ccc(CN2CCC(Oc3cccc(C(=O)N4CCCC4)c3)CC2)cc1	M1 antag 94
O=C(CSc1n[nH]c(=O)n1C1CC1)c1ccc(F)cc1	none
COC(=O)c1sccc1NC(=S)N1CCCCC1	none
Cc1cc(C)c(S(N)(=O)=O)c(C)c1N(C)S(=O)(=O)c1ccc(Cl)cc1	M1 antag 40
COc1cccc(C(=O)OC(C)CN2CCCC2)c1 (stereo not drawn)	M1 antag 39
FC(F)(F)c1cccc(/C=N/NC(=S)NC2CCCCC2)c1	M1 ag parental 19
COc1ccc(C(=O)Nc2nnc(CCc3ccccc3)s2)c(OC)c1	CHO-K1 Ca antag 35
O=C(Nc1ccccc1)Nc1ccc2snnc2c1	none
S=c1[nH]nc(CN2CCCC2)n1Cc1ccccc1	M1 antag 44, CHO-K1 Ca antag 34
Cc1cccc(C)c1N1C(=O)CC(Sc2ccccc2N)C1=O (stereo not drawn)	none
CCN(CC)c1ccc(C(=C2C=CC(=[N+](CC)CC)C=C2)c2ccc(N(CC)CC)cc2)cc1	M1 antag 45.8
CCCCn1c2ccccc2c2nnc(SCCN3CCCCC3)nc21	M1 antag 55
O=C(NCc1ccc(F)c(F)c1)C1Cc2c(-c3ccc4c(c3)OCO4)ccnc2O1 (stereo not drawn)	none
O=[N+]([O-])c1cc(C(F)(F)F)cc([N+](=O)[O-])c1NCCNC(=S)Nc1ccc(Cl)c(Cl)c1	CHO-K1 Ca antag 27
CC(C)c1ccc2c(c1)C1(NN=C(c3ccccc3)S1)C(=O)N2 (stereo not drawn)	M1 antag 30.4
N#C/C(=C/c1ccc(-c2ccc(S(N)(=O)=O)cc2)o1)c1nc2ccccc2s1	M1 ag 54, M1 antag 60, M1 ag parental 30, CHO-K1 Ca antag 41
CC(C)(C)OC(=O)C[C@@H]1C/C=C\C[C@@H](CC(=O)N[C@@H](CO)Cc2ccccc2)C(=O)NC[C@@H](c2ccccc2)OC1=O	none
COc1ccc([C@H]2CC(=O)C[C@@H](CCn3cc(C)nn3)O2)cc1	none (no result: M1 ag, M1 antag, M1 PAM)
N#Cc1ccc(OS(=O)(=O)c2ccc(-c3ccon3)s2)cc1	none
O=C(Nc1ccc(C(=O)N2CCCc3ccccc32)cc1)c1cccs1	none
c1ccc(CN2CCN(Cc3nnc(-c4ccccc4)o3)CC2)cc1	M1 antag 35
COc1ccc(F)cc1-c1cc(NC(C)=O)c2ncc(-c3cc(OC)c(OC)c(OC)c3)n2c1	none
Cc1[nH]n2c(=O)c(C#N)c(-c3ccccc3)nc2c1-c1ccccc1	CHO-K1 Ca antag 28
CC(=O)N1CCN(C(=O)c2cccc(S(=O)(=O)N3CCOCC3)c2)CC1	none
O=C1c2cccc3c([N+](=O)[O-])ccc(c23)C(=O)N1c1ccccn1	none
CC(=O)c1ccc(OCc2cc(C(=O)N3CCC(c4ccncc4)CC3)no2)cc1	M1 ag parental 15
COc1ccc(-c2nc3ccccc3c(=O)n2-c2c(C)n(C)n(-c3ccccc3)c2=O)cc1	none
COc1ccc(NC(=O)c2ccc(COc3ccccc3Br)o2)c(OC)c1	none
Cc1ccc(NNC(=O)C(O)(c2cccc(C(F)(F)F)c2)c2cccc(C(F)(F)F)c2)cc1	none
Cc1cc(OCC(=O)OC(C)C(=O)Nc2ccc(N3CCOCC3)cc2)ccc1Cl (stereo not drawn)	none
c1coc(CN(Cc2ccco2)c2ncnc3c2oc2ccccc23)c1	M1 antag 37
Cc1ccc(NC(=O)c2ccc(OC(=O)c3ccco3)cc2)cc1	none
CCOC(=O)C1CCCN(C(=O)Cc2ccc(OC)c(OC)c2)C1 (stereo not drawn)	none
CCN(CC)CCNC(=O)C12CC3CC(C)(CC(C)(C3)C1)C2	M1 antag 40
